High-throughput results from PubChem BioAssay.
Sampled rows, rich in hits. Any-hit rate of the full collection: about 0.9%.
CDC25B CDK2 inh = human CDC25B-CDK2/CyclinA binding inhibition; z-score (concentration not given with the values); AID 1259370; HTRF CDC25B-CDK2/CyclinA binding, anti-His/anti-Flag; stronger effect = higher value; 0.72% of 94,000 active; P30305+P24941; in the data active = z-score above about 3.2
HIV TAR-Tat = HIV-1 TAR-Tat binding disruption. HIV-1 TAR RNA, Tat peptide displacement FRET; stronger effect = higher value. z-score (no concentration beside the values). 0.6% of 100,000 active. AID 1259389; active = z-score of 3 or more in at least 2 runs
The depositor's hits bear a star; . = no result given; + = active, no number.

SMILES	CDC25B CDK2 inh	HIV TAR-Tat
COc1cnc(CSc2ccc(Cl)cc2)cc1OCC(=O)N1CCc2ccccc21	.	0.84
O=C(c1ccc(Br)o1)N1CCN(c2ccc3nncn3n2)CC1	-2.4	.
CCCn1c(=O)oc2cc(NS(=O)(=O)c3ccc4c(c3)c(=O)n(C)c(=O)n4C)ccc21	.	2.2
O=c1cc(-c2ccc(O)c(O)c2)oc2cc(O)cc(O)c12	.	33*
CC(=O)C(Sc1nn(CCOc2ccc(C)cc2)c(=S)s1)C(C)=O	-1.1	.
Cc1ccc(S(=O)(=O)Nc2cc(Cl)c(O)c3ncccc23)cc1	14*	1.5
Cc1c(NC(=O)NCCc2ccc3c(c2)OCO3)c(=O)n(-c2ccccc2)n1C	-1.4	0.09
Cc1ccc(C2Nc3ccccc3NC3=C2C(=O)CC(c2cccs2)C3)cc1 (stereo not given)	-0.78	3.5
CC(=O)Oc1cccc(O)c1	.	1.3
COc1cccc(-c2nc3c(c(=O)[nH]2)Cc2cccc(OC)c2O3)c1O	0.53	12*
Cc1[nH]ccc2c1[nH]c1cc(=O)ccc12	.	22*
N.N.O=C(O)C1(C(=O)O)CCC1.[Pt+2]	+	.
COC(=O)c1sc2ccc(N)cc2c1OC	5.4*	-2.8
CCOC(=O)C1CCN(c2cc(NCc3ccco3)c3c4c(onc24)-c2ccccc2C3=O)CC1	15*	-4
CC(C)n1cnc2nc(CSc3ccc(NC(=O)C4CCCO4)cc3)cc(=O)n21 (stereo not given)	-2.6	-1.3
CCC(C)N1C(=O)c2cc3occc3n2CC1(C)C(=O)NC1CCC(C)CC1 (stereo not given)	.	5.3
CN(C(=O)c1cc(S(=O)(=O)N2CCOCC2)cn1C)C1CCCCC1	.	2.1
Cn1c(=O)[nH]c2nnc(-c3ccc4c(c3)OCO4)nc2c1=O	-1.3	-0.58
O=C(CN1C(=O)c2cccnc2Sc2ccccc21)NCCCN1CCCC1=O	.	1.1
CN1CCN(c2cc(Nc3ccc4c(c3)OCCO4)c3c4c(onc24)-c2ccccc2C3=O)CC1	11*	-7
O=S(=O)(c1ccc(Cl)cc1)N1CCCC(c2nc(-c3cccc(Cl)c3)no2)C1 (stereo not given)	.	1.5
COc1cc(OC)c(NC2c3ccccc3C(=O)N2c2ccc(Cl)cn2)cc1Cl (stereo not given)	-1.5	0.63
O=C(Cn1cnc(S(=O)(=O)N2CCOCC2)c1)NC1CCCCC1	.	0.96
Cc1cc2c3c([nH]c2cc1S(=O)(=O)Nc1ccc(S(N)(=O)=O)cc1)CCCC3=O	.	11*
O=c1cc(CSc2nc3ccccc3s2)[nH]c2[nH]n(-c3ccccc3)c(=O)c12	2.4	6.2*
SMILES	CDC25B CDK2 inh	HIV TAR-Tat
COc1ccc2c(c1)c(=O)oc1cc3oc4c(c3cc12)CCCC4	-0.98	3.7*
O=C(Nc1ccccc1)Nc1ccccc1N1CCOCC1	-1.8	.
O=c1c(O[C@@H]2O[C@H](CO)[C@H](O)[C@H](O)[C@H]2O)c(-c2ccc(O)c(O)c2)oc2cc(O)cc(O)c12	.	27*
CCN(Cc1cc2cc(C)ccc2[nH]c1=O)S(=O)(=O)c1ccc(C)cc1	-2.5	0.92
CCCC(=O)Nc1nnc(S(=O)(=O)N2CCC(C)CC2)s1	-1.4	2
O=C(O)c1cc(Br)cc(C(=O)O)c1Cl	1.1	2.2
O=C(c1cc2n(n1)C(C(F)(F)F)CC(c1ccco1)N2)N1CCCCC1 (stereo not given)	-2.2	-0.37
COc1ccccc1N1CCN(S(=O)(=O)c2ccc(-c3cc(C)[nH]n3)s2)CC1	.	0.01
COC(=O)c1cscc1OC(=O)c1ccc(C(F)(F)F)cc1	17*	.
CCn1cc(S(=O)(=O)c2cc(C)ccc2C)c(=O)c2cc(F)c(N3CCCC3)cc21	.	0.67
Cc1ccc(-c2csc(Nc3ccc(S(N)(=O)=O)cc3)n2)cc1	-0.94	2
COc1ccc(-c2nn3c(C(F)(F)F)nnc3s2)cc1OC	-1.4	-0.39
CCOc1cc(C2C3=C(CCCC3=O)NC3=C2C(=O)CCC3)cc(Cl)c1O	16*	0.23
Cc1nn(-c2nc3ccccc3n2C)c2c1C(c1cccc(F)c1F)CC(=O)N2 (stereo not given)	.	2.1
COc1ccc2c(c1)NC(c1ccc(OCc3ccccc3)c(OC)c1)=NC(c1ccncc1)=N2	-1.4	1
COc1ccc(Br)cc1C1CC(=O)N2CN(C3CCCCC3)CSC2=C1C#N (stereo not given)	-0.77	-0.3
CC(=O)Nc1c2n(c3ccc(F)cc13)CC(C)(C(=O)NC1CCCCC1)N(CCC(C)C)C2=O (stereo not given)	.	1.5
CC1SCC(=NOC(=O)c2ccccc2Cl)CS1 (stereo not given)	13*	.
COCCOC(=O)c1c(C)oc2ccc(NS(=O)(=O)c3cc(C)ccc3C)cc12	-3.5	.
Cn1cc(S(=O)(=O)c2ccccc2)c(=O)c2cc(F)ccc21	-1.6	21*
N#CC1=C2SCN(c3ccc(Br)cc3)CN2C(=O)CC1c1cccs1 (stereo not given)	0.05	2.7
